# Data reported in PubChem BioAssay.
# Results with a measured potency or affinity are listed apart. The source made the active and inactive calls. The rule behind the calls is not given here.
# Assay: cytotoxicity in OVCAR8 ovarian cancer cells, dose response, PAX8 project, cell-based, plate reader, dry powder samples (AID 743197)
# Conditions: series mostly up to 35 µM
row,Compound,outcome
1,Cc1cccc(-c2ccc([C@H]3[C@H](CO)N4CCCCN(S(=O)(=O)c5ccccc5C)C[C@@H]34)cc2)c1,inactive
2,C[C@@H]1CN([C@H](C)CO)C(=O)c2cc(NC(=O)Nc3ccc(F)cc3)ccc2O[C@@H](C)CCCCO[C@H]1CN(C)Cc1ccc(Cl)c(Cl)c1,inactive
3,C[C@@H]1CCCCO[C@H](CN(C)C)[C@H](C)CN([C@H](C)CO)C(=O)c2cc(NC(=O)Nc3cccc4ccccc34)ccc2O1,inactive
4,C[C@@H]1CN([C@@H](C)CO)C(=O)c2cc(NC(=O)c3ccccc3)ccc2O[C@@H](C)CCCCO[C@H]1CN(C)Cc1ccc(C(F)(F)F)cc1,inactive
5,O=C(Nc1ccc(C(F)(F)F)cc1)N1C[C@@H]2N[C@H](C1)C2c1ccc(-c2ccccc2)cc1 (some centres undefined),inactive
6,C[C@@H]1CN([C@H](C)CO)C(=O)c2cc(NC(=O)Nc3ccc(F)cc3)ccc2O[C@@H](C)CCCCO[C@H]1CN(C)C(=O)Nc1ccc(F)cc1,inactive
7,O=S(=O)(c1ccc(F)cc1)N1C[C@H]2[C@@H](c3ccccc31)[C@H](CO)N2Cc1ccccc1Cl,inactive
8,C[C@H]1CN([C@@H](C)CO)C(=O)CCCn2nncc2CO[C@@H]1CN(C)C(=O)Nc1ccc(-c2cccs2)cc1,inactive
9,Cc1ccc(S(=O)(=O)Nc2cccc3c2O[C@@H](CN(C)C(=O)Nc2ccc(C(F)(F)F)cc2)[C@@H](C)CN([C@H](C)CO)C3=O)cc1,inactive
10,O=C(C[C@@H]1C[C@H]2c3cc(NC(=O)C4CCOCC4)ccc3O[C@H]2[C@H](CO)O1)NCc1ccc(Oc2ccccc2)cc1,inactive
11,C[C@@H]1CN([C@H](C)CO)C(=O)c2cc(NC(=O)c3ccncc3)ccc2O[C@@H](C)CCCCO[C@H]1CN(C)Cc1ccc(C(F)(F)F)cc1,inactive
12,C[C@@H]1CN([C@H](C)CO)C(=O)c2cc(NS(=O)(=O)c3ccc(F)cc3)ccc2O[C@@H]1CN(C)Cc1ccc(C(F)(F)F)cc1,inactive
13,C[C@@H]1CCCCO[C@@H](CN(C)S(=O)(=O)c2ccc(Cl)cc2)[C@H](C)CN([C@@H](C)CO)C(=O)c2cc(NS(=O)(=O)c3ccc(Cl)cc3)ccc2O1,inactive
14,C[C@H](CO)N1C[C@H](C)[C@H](CN(C)S(=O)(=O)c2cccs2)OCCCC[C@H](C)Oc2ccc(NC(=O)NC3CCCCC3)cc2C1=O,inactive
